Inconclusive results are not listed. The source made the active and inactive calls. Unless noted, the limit is not given here; nearly all actives have AC50 up to about 26 µM.
What was measured:
[1] = tested on: Hepatitis C virus NS3 helicase; test: HCV NS3 helicase inhibitors, primary screen, biochemical, fluorescence polarization, LOPAC1280 library (AID 687035; in the data active = inhibition above about 37%); conditions: Purified HCV NS3 helicase, Cy5-dT15 ssDNA binding fluorescence polarization; stronger effect = higher value; concentration not given here
[2] = Cy5 fluorescence quenching or enhancement artefacts, artefact control for HCV NS3 helicase inhibitor project, biochemical, LOPAC1280 (AID 687037; call rule not given here); conditions: Cy5-DNA-NS3h complex fluorescence interference counterscreen
[3] = growth inhibition of DIPG glioma cells, dose response, cell-based, SU-DIPG-XIII, MIPE4.0, CellTiter-Glo, qHTS (AID 1347061; cut-off not given, nearly all actives have AC50 up to about 37 µM;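 also: cells exposed to compound for 48 hours before readout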); conditions: SU-DIPG-XIII viability, CellTiter-Glo ATP luminescence
[4] = growth inhibition of DIPG glioma cells, dose response, cell-based, JHH-DIPG-1, MIPE4.0, CellTiter-Glo, qHTS (AID 1347062; cut-off not given, nearly all actives have AC50 up to about 27 µM); conditions: JHH-DIPG-1 viability, CellTiter-Glo ATP luminescence
[5] = growth inhibition of DIPG glioma cells, dose response, cell-based, SU-DIPG-IV, MIPE4.0, CellTiter-Glo, qHTS (AID 1347063; cut-off not given, nearly all actives have AC50 up to about 30 µM;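 also: compound exposure lasted 48 hours before the viability readout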); conditions: SU-DIPG-IV viability, CellTiter-Glo ATP luminescence
[6] = growth inhibition of DIPG glioma cells, dose response, cell-based, SU-DIPG-XIII, MIPE5.0, CellTiter-Glo, qHTS (AID 1347064; cut-off not given, nearly all actives have AC50 up to about 23 µM;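 as to AC50: cells exposed to compound for 48 hours before the viability read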); conditions: SU-DIPG-XIII viability, CellTiter-Glo ATP luminescence
[7] = viability loss in pontine glioma line – cell-based, SU-DIPG-XXV, MIPE5.0, CellTiter-Glo, qHTS, dose response (AID 1347065); conditions: CellTiter-Glo ATP luminescence;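 also: cells exposed to compound for 48 hours before ATP readout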
[8] = SU-DIPG-VI glioma cell viability, MIPE4.0 library, CellTiter-Glo luminescence, qHTS (AID 1347066; cut-off not given, nearly all actives have AC50 up to about 30 µM;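 also: cells exposed to compound for 48 hours before readout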); conditions: CellTiter-Glo ATP luminescence
[9] = JHH-DIPG-1 glioma cell viability, MIPE5.0 library, CellTiter-Glo luminescence, qHTS (AID 1347067); conditions: JHH-DIPG-1 glioma viability, CellTiter-Glo ATP luminescence;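 also: cells exposed to compound for 48 hours before readout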
[10] = SU-DIPG-XXV glioma cell viability, MIPE5.0 library, qHTS (AID 1347068; cut-off not given, nearly all actives have IC50 up to about 30 µM)
[11] = sensitizers of A549 cells to miR-34 induction, primary screen, imaging, A549 dox-inducible miR-34, nuclei and caspase counts (AID 1347080;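 active = compounds whose cell count with miR-34 switched on is under 0.7 times the count with it off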); conditions: A549 miR-34 inducible, Hoechst nuclei count, 48 h
[12] = phospholipid biosynthesis inhibitors in animal cells, primary screen, cell-based, LOPAC library, screen 4 (AID 1347384; call rule not given here); conditions: phospholipid biosynthesis inhibition screen, at 10 µM
[13] = viability rescue of complex I mutant cybrids, primary screen, cell-based, galactose medium, ATP luminescence (AID 1645843;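 active = z-score of at least 1.8 in each of two replicates, scored against plate mean and spread of sample wells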;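 also: positive z means more ATP and so rescue of galactose-driven cybrid death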); conditions: complex I mutant cybrid cells, 72 h, stronger effect = higher value

CCc1ccc(/C=C2/SC(=S)NC2=O)cc1
8930: cell count ([11]; measured here: total cells without miR-34 induction)
inactive: inhibition [1] -3% | fluorescence ratio (interference) [2] 1 | outcome [3] | outcome [4] | outcome [5] | outcome [6] | outcome [7] | outcome [8] | outcome [9] | outcome [10] | fold change ([11]; stronger effect = lower value, cell number ratio, induced over uninduced) 1 | outcome [12] | z-score [13] -0.65
8940: cell count ([11]; measured here: total cells with miR-34 induction, stronger effect = lower value)
1.81: fold change ([11]; measured here: relative caspase fold change +Dox/-Dox)

CN1C(=O)C[C@H](C(=O)N[C@@H](Cc2cnc[nH]2)C(=O)N2CCC[C@H]2C(N)=O)NC1=O
inactive: outcome [3]

CO[C@H]1/C=C/O[C@@]2(C)Oc3c(C)c(O)c4c(O)c(c5c(c4c3C2=O)=NC2(CCN(CC(C)C)CC2)N=5)NC(=O)/C(C)=C/C=C/[C@H](C)[C@H](O)[C@@H](C)[C@@H](O)[C@@H](C)[C@H](OC(C)=O)[C@@H]1C
inactive: outcome [3] | outcome [4] | outcome [5] | outcome [6]

CCOC(=O)[C@@H](N)CCC(=O)N[C@@H](CSCc1ccccc1)C(=O)N[C@@H](C(=O)OCC)c1ccccc1
active: AC50 [6] 18.6 µM | AC50 [7] 26.3 µM | AC50 [9] 23.5 µM
inactive: outcome [3] | outcome [4] | outcome [5] | outcome [10]

C[C@@H]1C(=O)O[C@H]2CC34[C@H]5C[C@@H](C(C)(C)C)C36[C@@H](OC(=O)[C@@H]6O)O[C@@]4(C(=O)O5)[C@]21O (stereo not given in full)
inactive: outcome [3] | outcome [4] | outcome [5] | outcome [6] | outcome [7] | outcome [8] | outcome [9]
